“And” between values parts separate entries of the source, which are not always exact repeats. Equal values may be shown once. Inconclusive results are not listed. The source made the active and inactive calls. Calls follow the shape of the dose curve; as a rule, active = well fitted curve in the direction sought with a large enough effect; inconclusive = small, poorly fitted or top-dose-only effect, or another doubt; inactive = no such curve, though single readings can be large; an effect the other way counts as inactive or inconclusive.
What was measured:
[1] = qHTS of pediatric cancer cell lines to identify multiple opportunities for drug repurposing: Confirmatory screen for Rh18 cells (AID 1347125); also: nearly all actives have a fitted effect of over 55% in size; also: potency is read from the fitted curve at half-maximal effect
Method in brief: (§1)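 Viability after 48 h compound treatment at 37C, 500-1,000 cells/well, read as ATP luminescence with CellTiter-Glo. Primary screens used 11-point (MIPE, 0.78 nM-46 µM) or 8-point (NPC, 0.59 nM-46 µM) final concentrations; follow-up screens used 11-point dilutions.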

[2] = qHTS of pediatric cancer cell lines to identify multiple opportunities for drug repurposing: Confirmatory screen for Rh30 cells (AID 1347126); also: % is scaled to controls: 0 for no effect and ±100 for the full control effect; nearly all actives have a fitted effect of over 55% in size
Method in brief: as §1

[3] = qHTS of pediatric cancer cell lines to identify multiple opportunities for drug repurposing: Confirmatory screen for Saos-2 cells (AID 1347127); also: nearly all actives have a fitted effect of over 60% in size; also: potency is read from the fitted curve at half-maximal effect
Method in brief: as §1

[4] = qHTS of pediatric cancer cell lines to identify multiple opportunities for drug repurposing: Confirmatory screen for OHS-50 cells (AID 1347128);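 also: compound exposure lasted 48 h at 37 degrees C; nearly all actives have a fitted effect of over 55% in size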; also: potency is read from the fitted curve at half-maximal effect
Method in brief: as §1

[5] = qHTS of pediatric cancer cell lines to identify multiple opportunities for drug repurposing: Confirmatory screen for SK-N-SH cells (AID 1347129);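 also: cells exposed to compound for 48 h before viability read; nearly all actives have a fitted effect of over 60% in size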; also: potency is read from the fitted curve at half-maximal effect
Method in brief: as §1

[6] = tested on: Zika virus NS2B-NS3 protease; assay: Primary screen GU AMC qHTS for Zika virus inhibitors (AID 1347154);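 also: 0% = no-inhibitor control and -100% = no-enzyme control; nearly all actives have a fitted effect of over 70% in size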
Method in brief: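 Unlinked Zika NS2B hydrophilic domain–NS3 protease complex at 25 nM in 10 mM Tris-HCl pH 8.0, 0.01% Tween 20, with an AMC peptide substrate. Fluorescence change (340/450 nm) over 15 min at room temperature, normalized to controls, fitted to 4-parameter Hill.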

[7] = qHTS to identify inhibitors of the type 1 interferon - major histocompatibility complex class I in skeletal muscle: primary screen against the NCATS Pharmaceutical Collection (AID 1347407);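 also: luminescence of HiBiT knocked into endogenous HLA-B as interferon-induced MHC class I level; % is scaled to controls: 0 for no effect and ±100 for the full control effect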
Method in brief: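 HLA-B HiBiT myoblasts, dexamethasone-free growth medium + 4 ng/ml IFN-b; compounds pinned 1 h after seeding, […] from 46 uM; 24 h, 37 C, 5% CO2; lytic HiBiT detection, 10 min RT, luminescence.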

[8] = target: N-terminal Xaa-Pro-Lys N-methyltransferase 1 (Homo sapiens) (UniProt Q9BV86); assay: qHTS Assay for Inhibitors of N-terminal methyltransferase 1 (NTMT1): LOPAC validation of the NTMT1 SAHH-coupled ThioGlo3 Assay (AID 1347143);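 also: SAH from peptide methylation measured as thiol fluorescence via SAHH coupling and ThioGlo3; % is scaled to controls: 0 for no effect and ±100 for the full control effect; nearly all actives have a fitted effect of over 70% in size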
Sequence of N-terminal Xaa-Pro-Lys N-methyltransferase 1 (Homo sapiens) (Q9BV86 whole entry, looked up): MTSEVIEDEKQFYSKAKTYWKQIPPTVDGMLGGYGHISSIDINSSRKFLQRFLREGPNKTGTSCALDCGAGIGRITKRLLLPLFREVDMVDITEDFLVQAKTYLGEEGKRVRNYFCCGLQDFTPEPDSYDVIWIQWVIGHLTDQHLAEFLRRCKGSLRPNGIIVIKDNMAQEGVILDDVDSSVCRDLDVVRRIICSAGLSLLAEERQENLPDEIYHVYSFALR
Method in brief: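 Recombinant human NTMT1 (125nM) was pre-incubated 1 min at room temperature with compounds over a concentration range, then a mix of 100uM SAM, 10uM SAHH and 15uM ThioGlo3 (concentrations in added reagent) was added. ThioGlo3 fluorescence (ex 340/em 450nm) after 30 min was normalized to the initial reading.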

[9] = tested on: Zika virus NS2B-NS3 protease (unlinked); assay: Optimization of GU AMC qHTS for Zika virus inhibitors: Unlinked NS2B-NS3 protease assay (AID 1347151);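 also: 0% = no-inhibitor control and -100% = no-enzyme control; nearly all actives have a fitted effect of over 80% in size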
Method in brief: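 Fluorescence read-out (340 nm ex / 450 nm em) of AMC peptide cleavage, taken immediately and after 15 min at room temperature (~20% conversion). Enzyme was the unlinked NS2B–NS3 complex at 25 nM in Tris pH 8.0 buffer.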

[10] = target: Lysine-specific demethylase 5B (Homo sapiens) (UniProt Q9UGL1); assay: Optimization screen for KDM5B Histone Demethylases FDH coupled qHTS against the LOPAC library (AID 1347166); conditions: KDM5B demethylation, FDH-coupled NADH fluorescence (FDH is formaldehyde dehydrogenase); at 57.5 µM (top of the series); also: 0% is about no effect
Sequence of Lysine-specific demethylase 5B (Homo sapiens) (Q9UGL1 whole entry, looked up): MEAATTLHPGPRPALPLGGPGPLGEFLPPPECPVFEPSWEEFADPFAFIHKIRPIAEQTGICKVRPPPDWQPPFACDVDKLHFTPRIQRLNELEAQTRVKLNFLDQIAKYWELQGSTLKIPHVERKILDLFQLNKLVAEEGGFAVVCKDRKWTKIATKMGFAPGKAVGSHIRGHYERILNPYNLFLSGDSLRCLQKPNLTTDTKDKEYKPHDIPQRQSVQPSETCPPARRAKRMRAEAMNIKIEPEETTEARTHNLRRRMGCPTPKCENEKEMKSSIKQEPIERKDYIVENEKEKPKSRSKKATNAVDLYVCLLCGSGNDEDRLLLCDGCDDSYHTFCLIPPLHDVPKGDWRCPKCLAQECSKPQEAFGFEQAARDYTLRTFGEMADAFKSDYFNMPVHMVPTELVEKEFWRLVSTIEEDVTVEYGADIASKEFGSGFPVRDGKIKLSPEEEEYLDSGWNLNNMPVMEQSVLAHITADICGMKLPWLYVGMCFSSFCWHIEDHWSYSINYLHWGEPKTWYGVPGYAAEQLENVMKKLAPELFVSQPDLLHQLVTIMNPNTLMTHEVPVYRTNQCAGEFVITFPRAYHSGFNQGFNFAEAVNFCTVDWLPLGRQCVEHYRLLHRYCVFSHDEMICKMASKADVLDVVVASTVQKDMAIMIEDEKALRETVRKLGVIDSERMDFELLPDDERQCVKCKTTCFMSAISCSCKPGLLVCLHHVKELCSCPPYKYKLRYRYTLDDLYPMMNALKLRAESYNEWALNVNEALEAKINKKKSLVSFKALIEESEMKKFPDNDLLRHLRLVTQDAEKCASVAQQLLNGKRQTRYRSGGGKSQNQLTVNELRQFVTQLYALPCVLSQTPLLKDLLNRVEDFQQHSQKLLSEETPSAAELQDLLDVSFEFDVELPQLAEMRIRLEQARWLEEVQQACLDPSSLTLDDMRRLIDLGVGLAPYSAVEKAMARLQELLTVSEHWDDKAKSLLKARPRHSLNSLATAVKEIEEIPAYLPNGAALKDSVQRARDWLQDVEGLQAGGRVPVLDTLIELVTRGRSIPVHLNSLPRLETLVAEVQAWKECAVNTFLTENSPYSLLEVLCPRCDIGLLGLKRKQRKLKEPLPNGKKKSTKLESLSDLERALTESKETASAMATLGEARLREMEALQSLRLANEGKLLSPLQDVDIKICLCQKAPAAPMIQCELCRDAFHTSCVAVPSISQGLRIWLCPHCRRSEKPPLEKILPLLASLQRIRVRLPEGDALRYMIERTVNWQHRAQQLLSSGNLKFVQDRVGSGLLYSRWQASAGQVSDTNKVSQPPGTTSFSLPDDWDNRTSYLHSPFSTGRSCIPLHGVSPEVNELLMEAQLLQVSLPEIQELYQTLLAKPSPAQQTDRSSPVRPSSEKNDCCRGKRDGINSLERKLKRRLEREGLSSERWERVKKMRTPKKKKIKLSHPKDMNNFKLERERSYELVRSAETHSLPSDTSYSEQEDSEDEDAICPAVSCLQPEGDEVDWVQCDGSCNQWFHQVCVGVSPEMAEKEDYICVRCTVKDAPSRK
Method in brief: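 KDM5BDeltaAP (200nM final) preincubated 10 min with compound, then 12.5uM H3K4Me3, 25uM a-ketoglutarate, ascorbate, Fe(II), NAD+ and FDH added; 50mM HEPES pH 7.5, 0.01% Tween-20. NADH fluorescence (340/450 nm) change over 30 min, room temperature.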

[11] = ZIKV-mCherry secondary qHTS for Zika virus inhibitors (AID 1347158); also: top concentration of the series differs between compounds
Method in brief: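 Vero cells, 5,000/well, plated overnight at 37 °C, then compound added and infected with recombinant ZIKV-mCherry at MOI 1 for 48-72 h. PFA-fixed, Hoechst nuclear stain, high-content imaging; cells with mCherry intensity above 450 RFU scored infected, reported as percent infection.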

[12] = tested on: Zika virus NS2B-NS3 protease (linked); assay: 384 well plate NINDS AMC confirmatory qHTS for Zika virus inhibitors (AID 1347163); conditions: Recombinant NS2B-NS3 protease, Ac-VKTGKR-AMC fluorescence; also: potency is read from the fitted curve at half-maximal effect; nearly all actives have a fitted effect of over 50% in size
Method in brief: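 Linked protease 5/30/60 nM final; cpds up to 1 mM final, ~15 min preinc. Substrate Ac-VKTGKR-AMC 30 microM final. RT, dark, 25 min; FI ex 355/em 460; normalized to no-enzyme/no-inhibitor ctrls.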

[13] = tested on: Zika virus NS2B-NS3 protease (linked construct); assay: 384 well plate NINDS Rhodamine confirmatory qHTS for Zika virus inhibitors (AID 1347164); conditions: rhodamine-110 peptide substrate fluorescence;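 also: fluorescence from protease cleavage of Ac-LKRR-rhodamine 110 substrate; potency is read from the fitted curve at half-maximal effect; nearly all actives have a fitted effect of over 65% in size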
Method in brief: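 Fluorescence read at ex 485 nm/em 538 nm, 25 min after adding 10 microM Ac-LKRR-Rd substrate at room temperature in the dark; signal normalized to no-enzyme and no-inhibitor controls. Enzyme final 5, 30 or 60 nM; compounds, ~15 min preincubation.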

[14] = Vero cells viability qHTS for Zika virus inhibitors (AID 1347167); also: % is scaled to controls: 0 for no effect and ±100 for the full control effect
Method in brief: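 Cells seeded at 2.5 x 10^5 cells/mL in DMEM with 4% FBS and attached overnight at 37 degrees C, then exposed to compound for 24 to 48 hours. Viability read as ATP content by CellTiter Glo luminescence.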

[15] = Tertiary RLuc qRT-PCR qHTS assay for Zika virus inhibitors (AID 1347169); also: potency is read from the fitted curve at half-maximal effect; nearly all actives have a fitted effect of over 55% in size
Method in brief: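 Luminescence read-out: live-cell Renilla luciferase substrate applied to infected Vero cells, signal measured after 1-1.5 hrs. Cells had received compound before ZIKV-RLuc (Cambodian strain, MOI 1-2) infection and were incubated 48-72 hrs at 37 degrees C.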

Cc1cccc(N(C)C(=S)Oc2ccc3ccccc3c2)c1
inactive: Potency [1] | Potency [2] | Potency [3] | Potency [4] | Potency [5] | Potency [6] | Potency [7]

S=P(N1CC1)(N1CC1)N1CC1
inactive: Potency [1] | Potency [2] | Potency [3] | Potency [4] | Potency [6] | Potency [7]

CC(C)(C)C(=O)OCOP(=O)(COCCn1cnc2c(N)ncnc21)OCOC(=O)C(C)(C)C
inactive: Potency [1] | Potency [5] | Potency [6] | Potency [7]
active: Potency [3] 14.7 µM | Potency [4] 16.5 µM

CC(C)(C#N)c1cc(Cn2cncn2)cc(C(C)(C)C#N)c1
inactive: Potency [1] | Potency [2] | Potency [3] | Potency [4] | Potency [5] | Potency [6] | Potency [7]

COc1ccc(C(=O)CC(=O)c2ccc(C(C)(C)C)cc2)cc1
inactive: Potency [1] | Potency [2] | Potency [3] | Potency [4] | Potency [5] | Potency [6] | Potency [7]

CC1CC2C3CCC4=CC(=O)C=C[C@]4(C)[C@@]3(F)[C@@H](O)C[C@]2(C)[C@@]1(O)C(=O)CO (stereo partly specified)
inactive: Potency [1] | Potency [3] | Potency [4] | Potency [5] | Potency [8] | Potency [9] | Potency [6] | activity, negative = inhibition [10] -6.72%

COC(=O)Nc1nc2ccc(Sc3ccccc3)cc2[nH]1
active: Potency [3] 1.31 µM | Potency [4] 1.31 µM | Potency [5] 5.9 µM
inactive: Potency [2] | Potency [6]

COC(=O)Nc1nc2ccc(C(=O)c3ccccc3)cc2[nH]1
active: Potency [4] 2.93 µM | Potency [12] 126 µM | Potency [13] 178 µM | Potency [15] 829 nM
inactive: Potency [1] | Potency [2] | Potency [5] | Potency [9] | Potency [6] | outcome [11] | Potency [14]

Nc1nc(=S)c2[nH]cnc2[nH]1
active: Potency [1] 13.1 µM | Potency [3] 7.37 µM and 2.93 µM | Potency [4] 928 nM and 414 nM | Potency [5] 4.18 µM and 3.72 µM | Potency [15] 4.15 µM and 3.3 µM
inactive: Potency [9] | Potency [6] | Potency [14] | Potency [7]

Source: PubChem BioAssay (NCATS)
